In PubChem BioAssay (NCATS) one finds Potency data, which are given here for 30 molecules.

SMILES strings stand for the structures. Results filed as inconclusive are left out. Where a call stands in place of a potency, no number is given. The source made the active and inactive calls. The call rests on the fitted dose curve; in most records, active means well fitted cell-killing curve with a large enough effect; inconclusive means small, poorly fitted or top-dose-only effect; inactive means no such curve, though single readings can be large or run the other way.
Potency means the concentration at half of the fitted maximal effect.

The test in a line: qHTS of pediatric cancer cell lines to identify multiple opportunities for drug repurposing: Confirmatory screen for U-2 OS cells (AID 1347122). Further: nearly all actives have a fitted effect of over 65% in size. The conditions noted are these: U-2 OS osteosarcoma cell viability; series mostly up to 45.9 µM. The text has this:
Drug repurposing or repositioning has been offered as a strategy for drug development in oncology programs. This approach has special potential for childhood cancers and other rare or orphan diseases, where the expected return on new drug development has been a disincentive to pharmaceuticals.
In this project we exploit the poly-pharmacology of drugs to discover new indications via phenotypic screening of a panel of 19 well-characterized cell lines derived from solid tumors seen in children and adolescents. The goal is to identify approved drugs with previously unrecognized anticancer properties that has the potential to reveal new mechanisms and biological processes involved in carcinogenesis or drug resistance. We employed a titration-based paradigm (quantitative high-throughput screening or qHTS), where all compounds were tested at multiple concentrations for their effect on cell viability. Concentration-response curves (CRCs) were derived directly from the primary screen, and both potency and efficacy values were used to identify compounds with robust bioactivity profiles. We screened the NIH Chemical Genomics Center (NCGC) Pharmaceutical Collection (NPC) and Mechanism Interrogation Plate (MIPE) small molecule collections of approved and investigational compounds against these cell lines; and measured metabolically active cells after 48 hours of compound treatment as a proxy for cell viability.
Assay Submitter: Nathalia J. Martinez, National Center for Advancing Translational Sciences, National Institutes of Health, Rockville, MD, USA; email: natalia.martinez@nih.gov
[1] Shen, M et al. Quantitative high-throughput phenotypic screening of pediatric cancer cell lines identifies multiple opportunities for drug repurposing. Oncotarget 2017 Dec 19;9(4):4758-4772. PMID 29435139.
The cells were obtained from University of North Carolina (UNC), Pediatric Preclinical Testing Program (PPT), and Coriell Institute (CI).
qHTS cell viability assay:
Cells were assayed in growth media at a density of 500-1,000 cells/well. Five microliters of cells were dispensed into 1,536-well, white, solid-bottom, TC-treated plates (Greiner Bio One) using a multidrop dispenser and incubated at 37 degrees C, 5% CO2, under a humidified atmosphere for 5 hours. Twenty-three nanoliters of compounds and controls (neutral control DMSO or positive control bortezomib at final concentration of 2.3 µM) were subsequently transferred by Kalypsys pintool. For primary screens, the MIPE collection was tested at 11-point dilutions (final concentrations range from 0.78 nM to 46 µM) and the NPC collection at 8-point dilutions (final concentrations range from 0.59 nM to 46 µM). Compounds tested in follow-up screens were assayed at 11-point dilutions. Cells were incubated for 48 hours, followed by addition of 3 µL of CellTiter-Glo (Promega). After a 15 min incubation at room temperature, samples were analyzed for luminescence intensity using a ViewLux High-throughput CCD imager equipped with clear filters.
A general note: qHTS replaces the single test concentration by a dilution series.
With `CC(C)[C@]12O[C@@H]1[C@@H]1O[C@]13[C@]1(O[C@H]1C[C@@H]1C4=C(CC[C@@]13C)C(=O)OC4)[C@H]2O`, the Potency was 73.7 nM (active). Turning to `CC(C)(O)C=CC(=O)[C@](C)(O)[C@H]1[C@H](O)C[C@]2(C)[C@@H]3CC=C4[C@@H](C=C(O)C(=O)C4(C)C)[C@]3(C)C(=O)C[C@@]12C`, the Potency is 208 nM (active).

With `CCC(=O)OC1CCC2C3CCC4=CC(=O)CC[C@@]4(C)C3CC[C@]12C` (stereo not given in full), the Potency result was “inactive”. Consider `COc1ccc(C(=O)c2c(C)n(CCN3CCOCC3)c3cc(I)ccc23)cc1`, for which the Potency was 16500 nM (active). For `COC1=CC(C)=C[C@@H](C)[C@@H](O)[C@@H](C)CC(C)=CC=C[C@H](OC)[C@H]([C@@H](C)[C@@H](O)[C@H](C)[C@@]2(O)C[C@@H](O)[C@H](C)[C@@H](C(C)C)O2)OC1=O`, the Potency entry was “inactive”.

As to `C[C@@]12OC(=O)[C@]1([C@@H](O)[C@@H]1C=CCCC1)NC(=O)[C@H]2CCCl`, the Potency is 329 nM (active). To `CC1=C(O)C(=O)C=C2C1=CC=C1[C@@]2(C)CC[C@@]2(C)[C@@H]3C[C@](C)(C(=O)O)CC[C@]3(C)CC[C@]12C` belongs 928 nM (active); to `O=C(Nc1ccncc1)C(=O)c1cn(Cc2ccc(Cl)cc2)c2ccccc12`, 465 nM (active).

With `CO[C@H]1CCC(O[C@H]2C[C@H]([C@]3(C)CC[C@]4(C[C@H](O)[C@@H](C)[C@@H]([C@@H](C)C=C(C)C(=O)[C@H](C)C[C@H](C)C(=O)O)O4)O3)O[C@]3(O[C@@H]([C@H]4O[C@@](O)(CO)[C@H](C)C[C@H]4C)C[C@H]3C)[C@H]2C)O[C@H]1C` (stereo not given in full), the Potency was 5220 nM (active).

As for `CS(=O)(=O)c1ccc(C(=O)C2C(=O)CCCC2=O)c([N+](=O)[O-])c1`, the Potency result was “inactive”. As to `CC(=Cc1csc(C)n1)[C@@H]1C[C@H]2O[C@]2(C)CCC[C@H](C)[C@@H](O)[C@@H](C)C(=O)C(C)(C)[C@@H](O)CC(=O)O1`, the Potency was 26.1 nM (active).

In the case of `O=C(O)COc1nc(Cl)c(Cl)cc1Cl`, the Potency entry is “inactive”. In the case of `CCCN1CCO[C@@H]2c3cc(O)ccc3OC[C@@H]21`, the Potency entry was “inactive”.

Regarding `Cc1ccccc1-n1c(Cn2cnc3c(N)ncnc32)nc2cccc(C)c2c1=O`, the Potency entry was “inactive”. Turning to `CC[C@H]1C=CC=CC[C@@H](C)[C@H](O)[C@@](C)(O)C(=O)[C@@H](C)[C@H](O)[C@@H](C)C(=O)[C@@H](C)[C@H](O)[C@@H](C)C=CC(=O)O[C@@H]2[C@@H](C)[C@H](CC1)O[C@]1(CC[C@H](C)[C@H](C[C@@H](C)O)O1)[C@H]2C`, the Potency is 4.6 nM (active). Consider `Cc1c(C(=O)Nc2cccc(C(F)(F)F)c2)cc(-c2ccccc2)n1CCCN1CCOCC1`, for which the Potency is 24000 nM (active). Turning to `Cc1ccccc1-n1c(Cn2ncc3c(N)ncnc32)nc2cccc(C)c2c1=O`, the Potency entry is “inactive”.

In the case of `Cc1c(N)nc([C@H](CC(N)=O)NC[C@@H](N)C(N)=O)nc1C(=O)N[C@H](C(=O)N[C@@H](C)[C@H](O)[C@@H](C)C(=O)N[C@@H](C(=O)NCCc1nc(-c2nc(C(=O)NCCC[S+](C)C)cs2)cs1)[C@@H](C)O)C(O[C@H]1O[C@H](CO)[C@H](O)[C@@H](O)[C@@H]1O[C@H]1O[C@H](CO)[C@@H](O)[C@H](OC(N)=O)[C@H]1O)c1cnc[nH]1` (stereo not given in full), the Potency result is “inactive”. Regarding `O=C(O)CCCOc1ccc(Cl)cc1Cl`, the Potency entry is “inactive”. On to `CC(C)(C)C(O)C(Oc1ccc(Cl)cc1)n1cncn1` (stereo not given), for which the Potency entry was “inactive”.

As for `COc1ccc2c(c1)CN(C)CC2c1ccc(Cl)c(Cl)c1` (stereo not given), the Potency was 20800 nM (active). For the molecule `CC[C@@H]1[C@@H](C)O[C@@](O)([C@@H](C)[C@H](O)[C@H](C)[C@H]2OC(=O)C=CC=C[C@@H](C)[C@@H]([C@@H](C)[C@@H](O)[C@H](C)[C@@]3(O)C[C@H](O[C@H]4C[C@H](O)[C@H](O)[C@H](C)O4)[C@H](CC)[C@@H](C)O3)OC(=O)C=CC=C[C@@H]2C)C[C@H]1O[C@H]1C[C@H](O)[C@H](O)[C@H](C)O1`, the Potency result is “inactive”. Regarding `CC=C(C)C(=O)O[C@H]1C(C)=C2[C@@H]3OC(=O)[C@@](C)(O)[C@@]3(O)[C@@H](OC(=O)CCC)C[C@](C)(OC(C)=O)[C@@H]2[C@@H]1OC(=O)CCCCCCC`, the Potency entry was “inactive”.

Take `C[C@@H]1O[C@@H](O[C@@H]2C=C3CC[C@@H]4[C@@H](CC[C@]5(C)[C@H](c6ccc(=O)oc6)CC[C@@]45O)[C@@]3(C)CC2)[C@H](O)[C@H](O)[C@H]1O`: the Potency was 16.5 nM (active). Take `O=[N+]([O-])c1c(Cl)c(Cl)cc(Cl)c1Cl`: the Potency entry was “inactive”. As for `C[C@H]1CCCC=CC2C[C@H](O)C[C@@H]2[C@H](O)C=CC(=O)O1` (stereo not given in full), the Potency is 208 nM (active). As to `C[C@]12Cc3cn[nH]c3C[C@@H]1CC[C@@H]1[C@H]2CC[C@@]2(C)[C@H]1CC[C@]2(C)O`, the Potency entry is “inactive”. For `CC[C@@]1(O)C(=O)OCc2c1cc1n(c2=O)Cc2cc3ccccc3nc2-1`, the Potency is 1040 nM (active).

Regarding `CC(C)N[C@@H]1CCn2c(=O)[nH]c3cccc(c32)[C@@H]1O`, the Potency result is “inactive”.

Take `O=c1[nH]c2ccc(Cl)cc2c(N[C@@H]2CN3CCC2CC3)c1-c1nc2ccccc2[nH]1`: the Potency was 1310 nM (active).
